# Laboratory results: article PMC12670160, “A drug-repurposing screen of FDA- and EMA-approved drugs identifies two NF-κB inhibitors active against eumycetoma” (Journal of Antimicrobial Chemotherapy, 2025)
# Structures can show the parent of a compound that is named as a salt. Where two headings read alike, the source gives them in different places. The whole screen tested about 5,300 compounds, of which about 130 (2.5%) showed an effect of 50% or more. Only a selection was taken, and strong results are over-represented in it overall. Numbered stars: 1 amine (or outer) side, 2 acyl side, 3 side chain; on linkers, the order of the positions; unused ones are H or OH. Bridge positions count the residues as written; N and C are the ends. Square brackets hold non-standard residues; d marks the D form. Side chains are listed from the residue outwards. Peptide text beside a SMILES is read from it. I, II: the chains in the order shown. * marks the point of attachment. Actinocin(9to1) = Cc1c2oc3c(C)ccc(C(=O)[*:1])c3nc-2c(C(=O)[*:2])c(N)c1=O; dTrp(2-Me) = Cc1[nH]c2ccccc2c1C[C@@H](N)C(=O)O; X1 = CCC(C)C(N)C1=NC(C(=O)*)CS1; NMeV = CN[C@H](C(=O)O)C(C)C; Orn = NCCC[CH](N)C(=O)O; Sar = CNCC(=O)O
# Tested on: M. mycetomatis strain mm55
# Conditions: primary screen, metabolic activity vs growth control, 96 h, 2 µM, inhibitor
SMILES,% viability,% viability (Madurella mycetomatis metabolic activity at 2µM (%))
"C[C@]12CCC(=O)C=C1CCC1C2C(=O)C[C@@]2(C)C1CC[C@]2(O)C(=O)CO (stereo partly drawn) [ONC0005338, cortisone]",64.83%,
"CCCCCCCCCCCCCCOC(=O)c1cccnc1 [ONC0003671, tetradecyl nicotinate]",79.3%,
"Nc1nc2c(c(=O)[nH]1)NC(CNc1ccc(C(=O)N[C@@H](CCC(=O)O)C(=O)O)cc1)CN2 (stereo partly shown) [ONC0005519, tetrahydrofolicacid]",129.8%,
"C[C@@H]1[C@H](O)[C@@H](C)/C=C/C=C/CC/C=C/C=C/C=C/C=C/[C@H](O[C@@H]2O[C@H](C)[C@@H](O)[C@H](N)[C@@H]2O)C[C@@H]2O[C@](O)(C[C@@H](O)[C@H](O)CC[C@@H](O)C[C@@H](O)C[C@@H](O)CC(=O)O[C@H]1C)C[C@H](O)[C@H]2C(=O)O [ONC0002036, nystatin]",93.36%,
"O=C1CCCCCCCCCCCCCCO1 [ONC0002133, oxacyclohexadecan2one]",71.7%,
"CNCCN(C)Cc1c[nH]nc1-c1ccc(O[C@H]2C[C@H](OCCC3CCOCC3)C2)cc1.Cl [ONC0000962, epz020411 hydrochloride]",79.33%,
"COc1cc(CC2NCCc3cc(O)c(O)cc32)cc(OC)c1OC (stereo not shown) [ONC0002165, trimethoquinol]",66.75%,
"O=C(Nc1cc(C(F)(F)F)cc(C(F)(F)F)c1)c1cc(Cl)ccc1O [IKK2 inhibitor V (IMD-0354), IMD-0354]",2.589%,
"Cc1ccnc(NC(=O)C(C)c2cccc(C(=O)c3ccccc3)c2)c1 (stereo not drawn) [ONC0003716, piketoprofen]",97.11%,
"CC(C)NCC(O)c1ccc(N)c(C#N)c1 (stereo not drawn) [ONC0003014, cimaterol]",76.31%,
"Cc1nnc(C(C)C)n1[C@@H]1C[C@H]2CC[C@@H](C1)N2CC[C@H](NC(=O)C1CCC(F)(F)CC1)c1ccccc1 [ONC0004641, maraviroc]",78.39%,
"CCOC(=O)Nc1c[n+](N2CCOCC2)no1 [ONC0000636, molsidomine]",75.33%,
"C#C[C@]1(OC(=O)CCCCCC)CC[C@H]2[C@@H]3CCC4=CC(=O)CC[C@@H]4[C@H]3CC[C@@]21C [ONC0000267, norethisterone enanthate]",63.38%,
"O=C(O)CC(O)(CC(=O)O)C(=O)O.[Li].[Li].[Li] [ONC0004255, lithium citrate hydrate]",60.67%,
"CC/C(=C(\c1ccc(O)cc1)c1ccc(OCCNC)cc1)c1ccccc1 [ONC0004522, endoxifen hcl]",48.7%,
"CN1CCOC(c2ccccc2)c2ccccc2C1 (stereo not shown) [ONC0000697, nefopam]",116%,
"O=C(Nc1nc(-c2cc(Cl)cs2)c(N2CCN(C3CCCCC3)CC2)s1)c1cnc(N2CCC(C(=O)O)CC2)c(Cl)c1 [ONC0002265, avatrombopag]",50.97%,
"CC[C@@H](C(=O)O)C1CC[C@H](C)C([C@@H](C)[C@H](O)[C@H](C)C(=O)[C@H](CC)C2O[C@]3(C=C[C@@H](O)[C@]4(CC[C@@](C)(C5CC[C@](O)(CC)[C@H](C)O5)O4)O3)[C@H](C)C[C@@H]2C)O1 (stereo partly shown) [ONC0004344, salinomycin procoxacin]",144.3%,
"Cn1c(Nc2ccc(C(F)(F)F)cc2)nc2cc(Oc3ccnc(-c4ncc(C(F)(F)F)[nH]4)c3)ccc21 [ONC0005005, raf265 chir265]",41.37%,
"CCC(C)C(N)C1=NC(C(=O)NC(CC(C)C)C(=O)NC(CCC(=O)O)C(=O)NC(C(=O)NCCCCC2NC(=O)C(CC(N)=O)NC(=O)C(CC(=O)O)NC(=O)C(Cc3c[nH]cn3)NC(=O)C(Cc3ccccc3)NC(=O)C(C(C)CC)NC(=O)C(CCCN)NC2=O)C(C)CC)CS1 (stereo not drawn) [ONC0003188, bacitracin] (cyclo(DNK([Ile-Glu-Leu-X1])[Orn]IFH); configuration not given here)",113.7%,
"On1ncc(C2CCNCC2)c1-c1cccc(-c2ccccc2)c1 [ONC0002501, php501 trifluoroacetate]",45.31%,
"O=C(O)Cc1ccc(-c2ccccc2)cc1 [ONC0005558, felbinac]",137.1%,

SMILES,% viability,% viability (Madurella mycetomatis metabolic activity at 2µM (%))
"CCCCCCCCCCCCCCCCCC(=O)OCC(O)[C@H]1OC[C@H](O)[C@H]1O (stereo partly shown) [ONC0002989, sorbitanmonostearate]",79.74%,
"CCOC(=O)c1ccccc1OC(=O)CCCCCCCC(=O)Oc1ccccc1C(=O)OCC [ONC0003554, tu2100]",98.87%,
"NC(N)=Nc1nc(CSCCC(N)=NS(N)(=O)=O)cs1 [ONC0003248, famotidine]",89.34%,
"C=CC1=C(C)c2cc3[nH]c(cc4nc(cc5[nH]c(cc1n2)c(C)c5CCC(=O)O)C(CCC(=O)OC)=C4C)[C@@]1(C)C3=CC=C(C(=O)OC)[C@H]1C(=O)OC [ONC0001491, verteporfin]",55.47%,
"Cc1c(C(=O)NCc2cccnc2)nn(-c2ccc(Cl)cc2Cl)c1-c1ccc(Cl)cc1 [ONC0001432, mj15]",60.06%,
"CC(COc1ccccc1)NC(C)[C@H](O)c1ccc(O)cc1 (stereo partly drawn) [ONC0000598, isoxsuprine hydrochloride]",84.27%,
"CC(C)C[C@H](NC(=O)CN(C)C(=O)[C@H](Cc1ccccc1)NC(=O)[C@H](Cc1ccccc1)NC(=O)[C@H](CCC(N)=O)NC(=O)[C@H](CCC(N)=O)NC(=O)[C@@H]1CCCN1C(=O)[C@H](CCCCN)NC(=O)[C@@H]1CCCN1C(=O)[C@@H](N)CCCNC(=N)N)C(=O)N[C@@H](CCS(C)(=O)=O)C(N)=O [ONC0003648, sar9meto211substance p]",64.96%,
C=C(c1ccccc1OCc1cccc(Cl)c1)n1ccnc1 [Cloconazole HCl],3.259%,
"CCC(=O)OCC(=O)C1(OC(=O)CC)[C@H](C)C[C@H]2C3[C@H](Cl)CC4=CC(=O)C=C[C@]4(C)[C@H]3[C@@H](O)C[C@@]21C (stereo partly shown) [ONC0002939, alclometasonedipropionate]",82.49%,
"C1CCC(/N=C(\NC23CC4CC(CC(C4)C2)C3)N2CCOCC2)CC1 [ONC0002564, pnu37883]",92.95%,
Clc1ccccc1C(c1ccccc1)(c1ccccc1)n1ccnc1 [Clotrimazole],2.944%,
"C[C@H](NC(=O)C(C)(C)Oc1ccc(C(F)(F)F)cn1)[C@@H](Cc1ccc(Cl)cc1)c1cccc(C#N)c1 [ONC0002066, taranabant]",72.16%,
"Cc1cc(CCC[C@H](CC(=O)NO)C(=O)N[C@H](C(=O)N[C@H](C)c2ccccc2)C(C)(C)C)ccc1-c1ccccc1 [ONC0002525, uk356618]",62.33%,
"O=C(NC1CCNCC1)[C@@H]1CC[C@@H]2CN1C(=O)N2OS(=O)(=O)O [ONC0001257, relebactam]",62.24%,
"CCCCCCCCCCCCOCCOCCOCCOCCOCCOCCOCCOCCOCCO [ONC0002139, polidocanol]",78.72%,
"CC(C)(C)c1cc(C=C(C#N)C#N)cc(C(C)(C)C)c1O [ONC0004560, tyrphostin 9 sf 6847]",1.693%,
"C[n+]1cccc(C(=O)O)c1 [ONC0003448, trigonellinehcl]",47.48%,
"CC/C(=C(\c1ccccc1)c1ccc(OCCN(C)C)cc1)c1ccccc1 [ONC0000595, tamoxifen citrate]",106.5%,
"Oc1ccc(-c2nc(-c3ccncc3)c(-c3ccc(F)cc3)[nH]2)cc1 [ONC0000026, sb202190]",54.44%,
"[2H]C([2H])([2H])C(=O)Nc1c(I)c(C(=O)O)c(I)c(C(=O)NC)c1I [ONC0002149, iothalamic acidd3]",66.44%,
"FC(F)(F)c1ccc(CNc2ccc(Cc3c[nH]c4ncccc34)cn2)cc1 [ONC0002656, plx647]",82.24%,
"CNCC(O)c1ccc(O)cc1 (stereo not drawn) [ONC0005413, oxedrine]",69.09%,

SMILES,% viability,% viability (Madurella mycetomatis metabolic activity at 2µM (%))
"COc1cc([S+](C)[O-])ccc1-c1nc2ncccc2[nH]1 (stereo not drawn) [ONC0002956, sulmazole]",88.35%,
"CN1CCCC1c1cccnc1 (stereo not shown) [ONC0005499, nicotine bitartrate]",91%,
"O=C(Nc1cnccc1Cl)N1CCN(Cc2ccc3c(c2)OC(F)(F)O3)CC1 [ONC0001299, jnj42165279]",60.28%,
"Cc1[nH]c2ccccc2c1C[C@@H](NC(=O)[C@@H](N)Cc1cnc[nH]1)C(=O)N[C@@H](C)C(=O)N[C@@H](Cc1c[nH]c2ccccc12)C(=O)N[C@H](Cc1ccccc1)C(=O)N[C@@H](CCCCN)C(N)=O [ONC0005614, examorelin] (H-H[dTrp(2-Me)]AW[dF]K-NH2)",66.44%,
"CC(C)S(=O)(=O)NC[C@H](C)c1ccc(-c2ccc(CCNS(C)(=O)=O)cc2)cc1 [ONC0000792, mibampator]",65.07%,
"N=C(N)c1ccc(-c2ccc(-c3ccc(C(=N)N)cc3)o2)cc1 [ONC0003070, furamidine]",108.4%,
"c1cc(OCCN2CCCCC2)cc(-c2n[nH]c3ccc(-c4nc[nH]n4)cc23)c1 [ONC0000900, cc401 hydrochloride]",73.26%,
"CCCCCCCNS(=O)(=O)c1cccc2c(Cl)cccc12 [ONC0003431, sc10]",68.77%,
"[H]/N=C(/N)N/C(=N/[H])NCCc1ccccc1 [ONC0000619, phenformin hydrochloride]",104.4%,
"O=S(=O)(NCCCCCCc1ccccc1)c1cccc2c(Cl)cccc12 [ONC0002705, sc9]",87.04%,
"CC1(C)[C@@H]2C[C@H]1[C@@](C)(O)[C@@H](O)C2 [ONC0005321, pinanediol]",118.6%,
"NC(=O)[C@H]1CCS[C@@H]2C[C@]3(CCCN3C(=O)Cc3ccc(NC(=O)COc4ccc(Cl)cc4Cl)cc3)C(=O)N12 [ONC0001082, st 2825]",47.43%,
"CC(C)=CCC[C@](C)(O[C@@H]1O[C@H](CO)[C@@H](O)[C@H](O)[C@H]1O)[C@H]1CC[C@]2(C)[C@@H]1[C@H](O)C[C@@H]1[C@@]3(C)CC[C@H](O)C(C)(C)[C@@H]3CC[C@]12C [ONC0002211, ginsenoside ck]",95.28%,
"Cc1c2oc3c(C)ccc(C(=O)N[C@@H]4C(=O)N[C@H](C(C)C)C(=O)N5CCC[C@H]5C(=O)N(C)CC(=O)N(C)[C@@H](C(C)C)C(=O)O[C@@H]4C)c3nc-2c(C(=O)N[C@@H]2C(=O)N[C@H](C(C)C)C(=O)N3CCC[C@H]3C(=O)N(C)CC(=O)N(C)[C@@H](C(C)C)C(=O)O[C@@H]2C)c(N)c1=O [ONC0002258, actinomycin d] (I: T[dV]P[Sar][NMeV] / II: T[dV]P[Sar][NMeV]; ester I:1-I:C, II:1-II:C; linker I:N-II:N via Actinocin(9to1))",,100.3%
"C[C@@]1(O)[C@H](O)[C@@H](CO)O[C@H]1n1cnc2c(=O)[nH]c(N)nc21 [ONC0005603, 2cmethylguanosine]",96.86%,
"CCC(=O)O[C@@H]1CC(=O)O[C@H](C)C/C=C/C=C/[C@H](OC(C)=O)[C@H](C)C[C@H](CC=O)[C@H](O[C@@H]2O[C@H](C)[C@@H](O[C@H]3C[C@@](C)(OC(C)=O)[C@@H](OC(=O)CC)[C@H](C)O3)[C@H](N(C)C)[C@H]2O)[C@H]1OC [ONC0000277, midecamycin acetate]",81.75%,
"CCCC[C@H](NC(=O)[C@@H]1[C@@H]2[C@H](CN1C(=O)[C@@H](NC(=O)NC1(CS(=O)(=O)C(C)(C)C)CCCCC1)C(C)(C)C)C2(C)C)C(=O)C(=O)NC1CC1 [ONC0000734, narlaprevir]",68.03%,
"CC(C)NCC(O)c1ccc([N+](=O)[O-])cc1 (stereo not drawn) [ONC0002319, nifenalol]",49.56%,
"C[C@H](O[C@H]1OCCN(Cc2n[nH]c(=O)[nH]2)[C@H]1c1ccc(F)cc1)c1cc(C(F)(F)F)cc(C(F)(F)F)c1 [ONC0004612, aprepitant mk0869]",34.22%,
"CC(=O)OCC1=C(C(=O)O)N2C(=O)[C@@H](N)[C@H]2SC1 [ONC0004514, 7aminocephalosporanic acid]",52.68%,
